Only some compounds are listed: those with a hit (about 3.8% of all), similar ones and a draw of the others.
HepG2 tox: counter-screen for TGF-b inhibitors: cytotoxicity in HepG2 cells; HepG2 CAGA-GFP viability, ATP luminescence, 18 h; Potency, µM (highest dose often 46.1 µM), for the others: top-dose activity change, negative = cytotoxicity, actives largely listed as cytotoxic; 410,000 tested, 0.76% active; AID 588856
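HepG2 CAGA-GFP cells (1000/well, DMEM with 1% FBS) received compound, then TGF-beta at 500 pg/mL final, and were incubated 18 hours at 37 degrees C. Viability was read by CellTiter-Glo luminescence. Media-only wells were set as complete cell-killing and DMSO as no toxicity.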
A549 tox: A549 cytotoxicity, counter-screen for Nrf2 inhibitors. A549 ARE-Fluc cells, CellTiter-Fluor viability, 18-24 h. Potency, µM (doses to about 46 µM), for inactives: top-dose activity change, negative = cytotoxicity, usual class: inhibitors. 390,000 tested, 0.16% active; also: % is scaled to controls: 0 for no effect and ±100 for the full control effect
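Cytotoxicity counterscreen: CellTiter-Fluor fluorescence was measured in A549 ARE_Fluc cells after 18-24 h of compound exposure in a concentration series. The subsequent BugLite luminescent read reports ARE-luciferase activity.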
ATXN2 expr inh: inhibitors of ATXN2 expression | HEK-293 ATXN2-luciferase reporter, luminescence, 24 h | Potency, µM (series often up to 57 µM), without a hit: at the highest dose activity change, negative = inhibition, actives largely listed as inhibitors | 360,000 tested, 0.72% active | AID 1745845; also: % is scaled to controls: 0 for no effect and ±100 for the full control effect; nearly all actives have a fitted effect of over 55% in size
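ATXN2-luciferase reporter cells (luciferase flanked by upstream and downstream ATXN2 gene portions) were treated 24 h at 37 °C with compounds at up to 57 uM. SteadyGlo luminescence gave expression; GF-AFC fluorescence gave viability.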
TGFb inhibitor: TGF-b pathway inhibition. HepG2 CAGA-GFP TGF-b/SMAD3 reporter, GFP fluorescence, 18 h; TGF-beta stimulated, 500 pg/mL final. Potency, µM (series often up to 46.1 µM), for inactives: at the top dose activity, negative = inhibition, actives largely listed as inhibitors. 410,000 tested, 1.2% active; also: % is scaled to controls: 0 for no effect and ±100 for the full control effect; nearly all actives have a fitted effect of over 65% in size
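HEPG2 CAGA-GFP cells (1000/well, DMEM with 1% FBS) were pre-incubated 2 h at 37 degrees C, given compound by pin tool, then stimulated with TGF-beta at 500 pg/mL final for 18 h before per-cell GFP fluorescence imaging.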
Nrf2 block: inhibitors of Nrf2 signaling; A549 ARE-Fluc reporter, luciferase luminescence, 18-24 h; Potency, µM (titrated, usually from 46 µM), for inactives: top-dose activity change, negative = inhibition, actives largely listed as inhibitors; 360,000 tested, 2.1% active; AID 504444; also: % is scaled to controls: 0 for no effect and ±100 for the full control effect; nearly all actives have a fitted effect of over 60% in size
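Two sequential reads on A549 ARE_Fluc cells exposed to compound for 18-24 h: a CellTiter-Fluor fluorescence read for viability, then a luciferase luminescence read for Nrf2/ARE activity.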
ATXN viability: viability counter-screen for ATXN expression inhibitors. S2 cells (HEK-293 line with an ATXN2-luciferase reporter) viability, CellTiter-Fluor protease fluorescence, 24 h. Potency, µM (doses to about 56.7 µM), most hits filed as cytotoxic. 400,000 tested, 0.49% active. AID 651635; also: nearly all actives have a fitted effect of over 40% in size
Numbers without * were called inactive; i = inactive; u = inconclusive; x = no result shown; [ ] = dose if it differs, or a comment. Calls follow the shape of the dose curve; as a rule, active = well fitted curve in the direction sought with a large enough effect; inconclusive = small, poorly fitted or top-dose-only effect, or another doubt; inactive = no such curve, though single readings can be large; an effect the other way counts as inactive or inconclusive. Potency is read from the fitted curve at half-maximal effect.

SMILES | HepG2 tox | A549 tox | ATXN2 expr inh | TGFb inhibitor | Nrf2 block | ATXN viability
COC(=O)/C(C#N)=C/c1c(-c2ccccc2)nc2n1CCS2 | -15% | 1% | 4% | 17% | u | i
Cc1cccc(C)c1-n1ncc(C(=O)NCc2ccc3c(c2)OCO3)c1C1CCN(C(=O)OC(C)(C)C)CC1 | 1% | -1% | 11% | -6% | u | i
O=C(CN1CCN(Cc2ccccc2)CC1)N/N=C/c1ccccc1F | 0% | -7% | -8% | 27% | -8% | i
COc1ccc(-c2csc(NC(=O)CCN3C(=O)C4CC=CCC4C3=O)n2)cc1OC (stereo unspecified) | -31% | 1% | -20% | 1% | -7% | u
Cc1c(C(=O)OC/C(O)=C(\C#N)c2nc3ccccc3[nH]2)oc2ccccc12 | -56% | -6% | u | 13µM* | -7% | u
CCOc1ccc(OCc2cccc(C(=O)N3CCCCCC3)c2)cc1 | -1% | -17% | x | -15% | u | i
CCn1c(CNC(=O)Cc2ccc(OC)cc2)nnc1SCC(=O)c1ccc(Br)cc1 | -10% | -11% | 0% | 4% | u | i
COc1ccc(-c2cccc(NC(=O)c3cccs3)c2)nn1 | -7% | -5% | -15% | -8% | -9% | u
Cc1nnc(-c2cccc(Br)c2)c2cn(-c3ccc(Br)cc3)nc12 | -12% | -19% | -35% | u | 15µM* | u
COc1cccc(NC(=O)c2cccc(N3C(=O)C4C5C=CC(C5)C4C3=O)c2)c1 (stereo unspecified) | -3% | u | -14% | -14% | 18µM* | i
O=C(O)COc1ccccc1/C=N/NC(=O)CSc1nc2ccccc2n1Cc1ccc(Cl)cc1 | 3% | 0% | x | -6% | 13% | u
S=c1[nH]nc(-c2cc(-c3ccccc3)n[nH]2)n1/N=C/C(Br)=C/c1ccccc1 | -27% | u | u | 11µM* | 23µM* | 30µM*
Cc1cc(NC(=O)c2ccccc2)c(Cl)cc1N | -20% | 1% | u | 17% | 8.2µM* | u
CCc1ccc(N(CC)C(=O)c2ccc3c(=O)n4c(nc3c2)CCCCC4)cc1 | -43% | 4% | x | x | u | x
CC(OC(=O)CNC(=O)c1ccc(Cl)cc1)C(=O)NC1CCCCC1C (stereo unspecified) | -9% | 5% | -11% | 4% | 8% | i
O=C(COC(=O)CNC(=O)c1ccccc1)NCc1ccc2c(c1)OCO2 | -7% | -2% | -2% | 1% | 11% | i
C=CCc1cccc(CNc2cnc3ccccc3c2)c1O | -19% | 3% | x | u | 23µM* | u
Cc1cc(C)cc(NS(=O)(=O)c2ccc3[nH]cc(C(=O)NC4CCCCC4)c(=O)c3c2)c1 | 11µM* | -16% | u | u | 23µM* | u
CCOc1ccc(NC(=O)CN(C)C(=O)CSCc2ccc(C)cc2)cc1OCC | 5µM* | -10% | -19% | 18% | -6% | i
CC1CCN(C(=O)CSc2c3c(nc4cc(Cl)ccc24)CCCC3)CC1 | 11µM* | -15% | u | u | 7%[9.27 µM] | u
CC12CCC(=O)C=C1CCC1C2CCC2(C)C(C(=O)CO)CC(O)C12 (stereo unspecified) | 1% | 1% | 3% | 20% | -7% | i
COc1ccc(NC(=O)Cc2ccccc2)cn1 | -2% | -7% | -16% | 2% | -2% | i
COc1ccc(CNC(=O)c2ccc(-c3c(C)noc3C)c3ccoc23)cc1OC | -27% | x | 30% | 14% | x | i
COc1cc(C(=O)N2CCN(S(=O)(=O)c3ccc(C)cc3C)CC2)ccc1OCC(=O)N1CCOCC1 | 2% | 0% | 6% | -13% | 1% | i
Cc1nn(C(C)C(=O)NCc2ccco2)c(C)c1[N+](=O)[O-] (stereo unspecified) | 28% | 5% | x | 0% | 7% | u
SMILES | HepG2 tox | A549 tox | ATXN2 expr inh | TGFb inhibitor | Nrf2 block | ATXN viability
c1ccc(CN2CCN(c3nc(-c4ccccc4)nc(-n4ccnc4)n3)CC2)cc1 | 0% | -30% | -18% | u | 15µM* | u
COc1ccc(-c2c(C)c3ccc(O)c(CN4CCC(C)CC4)c3oc2=O)cc1OC | -6% | 27% | -19% | -25% | x | x
CCc1ccc(CNC(=O)CCCn2ccc3cc(S(=O)(=O)N4CCCC4)ccc32)cc1 | -30% | -22% | u | u | u | 13µM*
c1ccc(CN=C(NCc2ccccc2)NCc2ccccc2)cc1 | 22µM* | -15% | u | u | u | i
CN(C)c1nc(NCc2ccccc2)nc(SCC(=O)Nc2ccccc2)n1 | 0% | -11% | -6% | u | 23µM* | i
NC(N)=NC(=O)Cc1c(Cl)cccc1Cl | -51% | -9% | -7% | -4% | 8.2µM* | i
COc1ccc(C(=O)NC(=S)Nc2ccc3c4c(cccc24)CC3)cc1OC | 36% | -16% | -28% | -7% | 7.3µM* | i
Cn1c(=O)c(=O)n(C)c2cc(S(=O)(=O)N3CCC(Cc4ccccc4)CC3)ccc21 | -2% | 11% | -12% | -4% | 1% | i
CC(=O)c1ccc(NS(=O)(=O)c2cc(-c3cc(C)no3)ccc2C)cc1 | -23% | -15% | -7% | -24% | x | i
CCc1nc2ccc(C(=O)Nc3ccc(C(N)=O)cc3)cn2c1N(C)CCC(C)C | -84% | x | 0% | u | x | u
CC(=O)Nc1ccc(N=C(C2=C(O)c3ccccc3C2=O)c2ccccc2)cc1 | -22% | 21µM* | x | -17% | 21µM* | u
CN(C)S(=O)(=O)c1ccc2c(c1)nc(CCC(=O)NCC1CCCCC1)n2C | -10% | 1% | -9% | -1% | -3% | i
CCOC(=O)C1=C(C)NC(=O)NC1c1ccc(N(C)C)cc1 (stereo unspecified) | -17% | -8% | -5% | 0% | -14% | i
C=CS(=O)(=O)c1ccc(Oc2ccc(S(=O)(=O)C=C)cc2)cc1 | 3.2µM* | u | 8.9µM* | 0% | 18µM* | 5µM*
CCN(CC)CCCNC(=O)c1ccc2c(c1)N(Cc1c(F)cccc1Cl)C(=O)c1ccccc1S2 | 11µM* | 1% | 20µM* | 10µM* | 13% | i
N#Cc1ccc(OCC(=O)Nc2ccccc2NS(=O)(=O)c2cccs2)cc1 | 9% | -9% | 12% | 3% | 2% | i
